In PubChem BioAssay AID1159580 (chemical genetic matrix, 2015) one finds normalized growth data, which are given here for 1 compound.

Hit rate of the full screen: of about 5,500 compounds, about 2,000 (36%) were called active. About 18% were inconclusive and are not listed. This is one part of the list. A number with no mark means an inactive call. No stated cut-off is given here; in the data, active means normalized growth mostly below about 0.91 (no sharp cut-off); inconclusive means no clear call, values can overlap the other calls; inactive means mostly above about 0.92.

This test in a line: chemical genetic growth profiling, strain panel (AID 1159580).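 Further: tested at 20 µM; growth read once vehicle control cultures reached saturation at 30 °C; 1 = growth at the plate median or of vehicle wells; lower values mean less growth of the strain.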 The settings on record: S. cerevisiae deletion strains, growth OD.

For the compound `C[C@]12Cc3cn4c(nc3C=C1CCC1C2CC[C@@]2(C)[C@H]1CC[C@@]2(O)C#N)nc1ccccc14` (stereo partly specified), the normalized growth runs as follows: (locus YAL040C, strain CLN3, active compounds read low) 0.88 (active); (locus YCL061C, strain MRC1 (second series), active compounds read low) 0.99; (locus YDR150W, strain NUM1, active compounds read low) 1; (locus YDR363W, strain ESC2, active compounds read low) 0.975; (locus YER002W, strain NOP16, active compounds read low) 0.264 (active); (locus YGR229C, strain SMI1, active compounds read low) 0.937. The normalized growth by setting is: (locus YJR075W, strain HOC1, active compounds read low) 0.963; (locus YMR307W, strain GAS1, active compounds read low) 0.936; (locus YNL153C, strain GIM3, active compounds read low) 0.63 (active); (locus YNL175C, strain NOP13, active compounds read low) 0.229 (active); (locus YNL197C, strain WHI3, active compounds read low) 0.911; (locus YNL224C, strain SQS1, active compounds read low) 0.799 (active). Besides, the normalized growth (locus YNL322C, strain KRE1, active compounds read low) is 0.938; the normalized growth (locus YOR083W, strain WHI5 (second series), active compounds read low) is 0.852 (active); the normalized growth (locus YPL055C, strain LGE1, active compounds read low) is 0.966; the normalized growth (locus YPL241C, strain CIN2, active compounds read low) is 0.996.
